Source: publication PMC11006913

Key:
Assay in all cases: PBM; 200 nM protein, PBS
Conditions in all cases: dsDNA, one strand shown
HOXA4 [1] = target: HOXA4 (Homo sapiens, UniProt Q00056 201-287, W262R)
HOXA4 [2] = target: HOXA4 (Homo sapiens, UniProt Q00056 201-287, R217L)
HOXA4 [3] = target: HOXA4 (Homo sapiens, UniProt Q00056 201-287)
HOXA4 [4] = target: HOXA4 (Homo sapiens, UniProt Q00056 201-287, W262F)
Chain of HOXA4 (Homo sapiens, UniProt Q00056 201-287, W262F) (Q00056 201-287 W262F): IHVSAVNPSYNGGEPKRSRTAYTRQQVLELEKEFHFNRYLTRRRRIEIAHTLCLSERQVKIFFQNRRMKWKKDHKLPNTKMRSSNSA

Chain of HOXA4 (Homo sapiens, UniProt Q00056 201-287, W262R) (Q00056 201-287 W262R): as the sequence (Q00056 201-287 W262F) above, with F62R counted along it
Chain of HOXA4 (Homo sapiens, UniProt Q00056 201-287, R217L) (Q00056 201-287 R217L): as the sequence (Q00056 201-287 W262F) above, with R17L, F62W counted along it
Chain of HOXA4 (Homo sapiens, UniProt Q00056 201-287) (Q00056 201-287): as the sequence (Q00056 201-287 W262F) above, with F62W counted along it

Sequence	binding signal (HOXA4 [1])	binding signal (HOXA4 [2])	binding signal (HOXA4 [3])	binding signal (HOXA4 [4])
CCAGCCGG	9.8 upbm affinity estimate (log intensity, higher = more binding, comparable within an allelic series)	9.68 upbm affinity estimate (log intensity, higher = more binding, comparable within an allelic series)	9.56 upbm affinity estimate (log intensity, higher = more binding, comparable within an allelic series)	9.77 upbm affinity estimate (log intensity, higher = more binding, comparable within an allelic series)
AATCCCCC	9.83 upbm affinity estimate (log intensity, higher = more binding, comparable within an allelic series)	9.86 upbm affinity estimate (log intensity, higher = more binding, comparable within an allelic series)	9.87 upbm affinity estimate (log intensity, higher = more binding, comparable within an allelic series)	9.73 upbm affinity estimate (log intensity, higher = more binding, comparable within an allelic series)
GATTTATA	10.4 upbm affinity estimate (log intensity, higher = more binding, comparable within an allelic series)		11.4 upbm affinity estimate (log intensity, higher = more binding, comparable within an allelic series)	
CACCCTGG	9.95 upbm affinity estimate (log intensity, higher = more binding, comparable within an allelic series)	9.74 upbm affinity estimate (log intensity, higher = more binding, comparable within an allelic series)	9.78 upbm affinity estimate (log intensity, higher = more binding, comparable within an allelic series)	9.87 upbm affinity estimate (log intensity, higher = more binding, comparable within an allelic series)
AATTGTTC	10.4 upbm affinity estimate (log intensity, higher = more binding, comparable within an allelic series)		11.9 upbm affinity estimate (log intensity, higher = more binding, comparable within an allelic series)	
CCACGCCC	9.84 upbm affinity estimate (log intensity, higher = more binding, comparable within an allelic series)	9.85 upbm affinity estimate (log intensity, higher = more binding, comparable within an allelic series)	9.64 upbm affinity estimate (log intensity, higher = more binding, comparable within an allelic series)	9.99 upbm affinity estimate (log intensity, higher = more binding, comparable within an allelic series)
CAGACCTC	9.86 upbm affinity estimate (log intensity, higher = more binding, comparable within an allelic series)	9.83 upbm affinity estimate (log intensity, higher = more binding, comparable within an allelic series)	9.81 upbm affinity estimate (log intensity, higher = more binding, comparable within an allelic series)	9.9 upbm affinity estimate (log intensity, higher = more binding, comparable within an allelic series)
CAGGGGGA	9.68 upbm affinity estimate (log intensity, higher = more binding, comparable within an allelic series)	9.64 upbm affinity estimate (log intensity, higher = more binding, comparable within an allelic series)	9.87 upbm affinity estimate (log intensity, higher = more binding, comparable within an allelic series)	9.7 upbm affinity estimate (log intensity, higher = more binding, comparable within an allelic series)
TAAAATTA	10.3 upbm affinity estimate (log intensity, higher = more binding, comparable within an allelic series)		12.2 upbm affinity estimate (log intensity, higher = more binding, comparable within an allelic series)	
ACCCGTAG	9.8 upbm affinity estimate (log intensity, higher = more binding, comparable within an allelic series)	9.7 upbm affinity estimate (log intensity, higher = more binding, comparable within an allelic series)	9.84 upbm affinity estimate (log intensity, higher = more binding, comparable within an allelic series)	9.82 upbm affinity estimate (log intensity, higher = more binding, comparable within an allelic series)
GAAAACGA	10.1 upbm affinity estimate (log intensity, higher = more binding, comparable within an allelic series)		10.9 upbm affinity estimate (log intensity, higher = more binding, comparable within an allelic series)	
CCTTCCCG	9.88 upbm affinity estimate (log intensity, higher = more binding, comparable within an allelic series)	9.86 upbm affinity estimate (log intensity, higher = more binding, comparable within an allelic series)	9.79 upbm affinity estimate (log intensity, higher = more binding, comparable within an allelic series)	9.89 upbm affinity estimate (log intensity, higher = more binding, comparable within an allelic series)
AGGGCGAG	9.83 upbm affinity estimate (log intensity, higher = more binding, comparable within an allelic series)	9.74 upbm affinity estimate (log intensity, higher = more binding, comparable within an allelic series)	9.74 upbm affinity estimate (log intensity, higher = more binding, comparable within an allelic series)	9.91 upbm affinity estimate (log intensity, higher = more binding, comparable within an allelic series)
